This passage reports differential viability (reversal) and viability results from PubChem BioAssay.

Activity calls are given as the source filed them.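 Rule for the calls: active = viability loss from added drug above about 55%, and viability with drug at most 40%, in both replicates (limit read from the data, passing the limit was not always enough); inconclusive = both conditions met in only one replicate; inactive = neither replicate meets both conditions.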

A short description of the first test: reversal of MRP1-mediated doxorubicin resistance, pilot screen, H69AR cells, doxorubicin co-treatment (AID 601). Conditions: H69AR cells + 2 uM doxorubicin, CellTiter-Glo, 72 h; at 10 µM; stronger effect = higher value.
Turning to `CSc1nnc2c3ccccc3n(Cc3ccccc3)c2n1`, the differential viability (reversal) is 1.23% (inactive).

Regarding `O=S(=O)(Cc1ccc(Cl)cc1)Nc1ccc2c(c1)OCO2`, the differential viability (reversal) is 17.3% (inactive).

On to `O=C(CSc1nnnn1-c1ccccc1)Nc1nsc(-c2ccc(Cl)cc2)n1`, for which the differential viability (reversal) was -0.79% (inactive).

Turning to `Cc1csc(NC(=O)c2sc3nc(-c4cccs4)ccc3c2N)n1`, the differential viability (reversal) is -12.4% (inactive).

Staying with this test, now noted: H69AR cells + 2 uM doxorubicin, CellTiter-Glo, 72 h; measured here: viability with 2 uM doxorubicin; at 10 µM; stronger effect = lower value.
Regarding `CSc1nnc2c3ccccc3n(Cc3ccccc3)c2n1`, the viability is 30.3%.

On to `O=S(=O)(Cc1ccc(Cl)cc1)Nc1ccc2c(c1)OCO2`, for which the viability worked out at 86.8%.

`O=C(CSc1nnnn1-c1ccccc1)Nc1nsc(-c2ccc(Cl)cc2)n1`: the viability was determined as 54.8%.

Turning to `Cc1csc(NC(=O)c2sc3nc(-c4cccs4)ccc3c2N)n1`, the viability worked out at 60.3%.

Still in this test, the particulars now being: H69AR cells, CellTiter-Glo, 72 h; compound alone cytotoxicity; at 10 µM.
Turning to `CSc1nnc2c3ccccc3n(Cc3ccccc3)c2n1`, the viability came to 31.6%.

For the compound `O=S(=O)(Cc1ccc(Cl)cc1)Nc1ccc2c(c1)OCO2`, the viability was 104%.

As for `O=C(CSc1nnnn1-c1ccccc1)Nc1nsc(-c2ccc(Cl)cc2)n1`, the viability is 54%.

As to `Cc1csc(NC(=O)c2sc3nc(-c4cccs4)ccc3c2N)n1`, the viability amounted to 47.9%.

What is called viability is a read-out of living cells in per cent, often relative to untreated cells.
